Measurements from PubChem BioAssay.
The source made the active and inactive calls. Unless noted, how the calls were made is not given here.

Tests used:
[1] = A549 cell viability effects, profiling panel, calcein-AM fluorescence, 48 h, basal (AID 1162); details: higher = more signal; further: test concentration not given here
[2] = adipocyte viability effects, profiling panel, cell-based, 3T3-L1 adipocytes, calcein-AM fluorescence, 48 h, basal (AID 1163); details: 3T3-L1 adipocytes viability, higher = more signal; further: test concentration not given here
[3] = HepG2 cell viability effects, profiling panel, calcein-AM fluorescence, 48 h, basal (AID 1164); details: higher = more signal; further: test concentration not given here
[4] = MM1S cell viability effects, profiling panel, calcein-AM fluorescence, 48 h, basal (AID 1165); details: higher = more signal;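 further: viability of MM1S multiple myeloma cells under basal unstimulated conditions; test concentration not given here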
[5] = basal RPMI8226 viability, no added stimulus, profiling panel, cell-based, calcein-AM fluorescence, 48 h, PK04 Diversity Set (AID 1166); details: RPMI8226 myeloma viability, higher = more signal;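 further: cells grown under basal conditions without added stimulus; test concentration not given here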
[6] = basal HepG2 mitochondrial membrane potential changes, profiling panel, cell-based, JC-1 fluorescence, 24 h, 100 nL compound (AID 1167); details: higher = more signal; further: test concentration not given here
[7] = basal 3T3-L1 adipocyte mitochondrial potential changes, profiling panel, cell-based, JC-1 fluorescence, 3T3-L1 adipocytes, 24 h, 100 nL compound (AID 1168); details: JC-1 mitochondrial fluorescence, higher = more signal, called active from +8 up or from −8 down; further: test concentration not given here
[8] = basal RPMI8226 mitochondrial membrane potential changes, profiling panel, cell-based, JC-1 fluorescence, 24 h, 100 nL compound (AID 1169); details: RPMI8226 myeloma, JC-1 mitochondrial potential fluorescence, higher = more signal; further: test concentration not given here
[9] = basal MM1S mitochondrial membrane potential changes, profiling panel, cell-based, JC-1 fluorescence, 24 h, 100 nL compound (AID 1170); details: higher = more signal; further: test concentration not given here
[10] = A549 lung cancer cell viability effects, profiling panel, resazurin fluorescence, 24 h, PK04 Diversity Set (AID 1171); details: higher = more signal, called active from +8 up or from −8 down; further: test concentration not given here
[11] = HepG2 liver cancer cell viability effects, profiling panel, resazurin fluorescence, 24 h, PK04 Diversity Set (AID 1172); details: higher = more signal; further: test concentration not given here
[12] = basal S. cerevisiae growth modulation, no modifier, primary screen, OD600, strain BY4716, 24 h, basal condition (AID 1173); details: OD600, 24 h, higher = more signal, called active from +8 up or from −8 down
[13] = MM1S myeloma cell viability, profiling panel, resazurin fluorescence, basal, 24 h, PK04 Diversity Set (AID 1174); details: higher = more signal, called active from +8 up or from −8 down;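 further: MM1S multiple myeloma cell line; test concentration not given here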
[14] = target: Dihydroorotate dehydrogenase (quinone), mitochondrial (Plasmodium falciparum (isolate 3D7)) (UniProt Q08210); experiment: PfDHODH enzyme inhibitors, primary screen, biochemical, C-terminal His tag, absorbance 600 nm (AID 1175); details: DCIP absorbance 600 nm, higher = more signal, called active from +8 up or from −8 down;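 further: recombinant parasite enzyme with a five histidine tag at its C terminus; test concentration not given here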
Dihydroorotate dehydrogenase (quinone), mitochondrial (Plasmodium falciparum (isolate 3D7)), sequence (Q08210 whole entry, looked up): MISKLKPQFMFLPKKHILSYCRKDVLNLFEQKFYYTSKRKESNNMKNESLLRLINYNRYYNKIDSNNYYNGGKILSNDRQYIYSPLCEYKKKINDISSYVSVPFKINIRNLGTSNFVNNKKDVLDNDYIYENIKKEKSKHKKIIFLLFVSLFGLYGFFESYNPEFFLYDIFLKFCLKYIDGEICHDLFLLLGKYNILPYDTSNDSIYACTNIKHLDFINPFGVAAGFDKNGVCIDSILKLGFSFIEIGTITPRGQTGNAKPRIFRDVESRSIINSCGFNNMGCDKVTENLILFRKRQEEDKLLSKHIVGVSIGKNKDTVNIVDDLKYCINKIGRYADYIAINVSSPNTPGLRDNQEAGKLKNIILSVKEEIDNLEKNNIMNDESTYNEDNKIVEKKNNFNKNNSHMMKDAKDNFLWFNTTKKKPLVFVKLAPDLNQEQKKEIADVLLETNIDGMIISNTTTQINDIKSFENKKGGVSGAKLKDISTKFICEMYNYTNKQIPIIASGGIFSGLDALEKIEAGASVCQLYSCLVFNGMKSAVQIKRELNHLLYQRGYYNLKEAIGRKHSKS

[15] = P. aeruginosa biofilm formation inhibitors, primary screen, strain PAO1, LB-PBS medium, absorbance 600 nm (AID 1176); further: test concentration not given here; details: P. aeruginosa PAO1 growth/biofilm, A600, 12 h; higher = more signal
[16] = S. cerevisiae RM11-1a growth modifiers, primary screen, strain RM11-1a, OD600, basal, 24 h (AID 1177); details: OD600, 24 h, higher = more signal, called active from +8 up or from −8 down;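 further: cultures grown under basal conditions with no added stressor; test concentration not given here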
[17] = E. coli acrAB mutant growth effects, primary screen, E. coli filamentation inducers, strain DRC39, OD650, 24 h (AID 1178); details: higher = more signal, called active from +8 up or from −8 down;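 further: growth measured as culture turbidity by optical density at 650 nm; test concentration not given here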
[18] = E. coli acrAB mutant growth effects, primary screen, E. coli filamentation inducers, strain DRC39, OD650, 48 h (AID 1179);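 further: screen aims at cell division blockers that make cells filament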; details: E. coli DRC39 delta-acrAB growth, higher = more signal, called active from +8 up or from −8 down
[19] = RPMI8226 myeloma cell viability, profiling panel, resazurin fluorescence, basal, 24 h, PK04 Diversity Set (AID 1180); details: higher = more signal;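 further: RPMI8826 multiple myeloma cell line at 5000 cells per well; test concentration not given here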
[20] = target: E3 ubiquitin-protein ligase XIAP (Homo sapiens) (UniProt P98170); experiment: XIAP binders, primary screen, biophysical, small-molecule microarray, fluorescence 635 nm (AID 1181); details: small-molecule microarray binding, higher = more signal;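 further: score merges 667 nm emission and signal to noise over triplicate slides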
E3 ubiquitin-protein ligase XIAP (Homo sapiens), sequence (P98170 whole entry, looked up): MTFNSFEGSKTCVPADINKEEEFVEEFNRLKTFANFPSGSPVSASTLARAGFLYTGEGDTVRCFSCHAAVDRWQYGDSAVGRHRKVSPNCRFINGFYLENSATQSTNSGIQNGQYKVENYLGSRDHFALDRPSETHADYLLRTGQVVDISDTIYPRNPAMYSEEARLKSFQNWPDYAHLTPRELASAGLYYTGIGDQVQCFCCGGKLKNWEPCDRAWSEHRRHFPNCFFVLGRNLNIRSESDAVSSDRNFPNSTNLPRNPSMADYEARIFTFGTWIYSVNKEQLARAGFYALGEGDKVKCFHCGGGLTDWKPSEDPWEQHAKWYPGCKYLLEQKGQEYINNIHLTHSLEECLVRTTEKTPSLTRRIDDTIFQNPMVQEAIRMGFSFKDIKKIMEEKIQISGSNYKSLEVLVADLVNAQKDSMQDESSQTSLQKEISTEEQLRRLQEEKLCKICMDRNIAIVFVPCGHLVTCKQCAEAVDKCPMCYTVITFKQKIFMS

SMILES	z-score [1]	z-score [2]	z-score [3]	z-score [4]	z-score [5]	z-score [6]	z-score [7]	z-score [8]	z-score [9]	z-score [10]	z-score [11]	z-score [12]	z-score [13]	composite z-score [14]	z-score [15]	z-score [16]	z-score [17]	z-score [18]	z-score [19]	composite z-score [20]
COC(=O)[C@@]1(Cc2ccc(F)cc2)[C@H]2c3cc(C(=O)N(C)C)n(Cc4c(CO)[nH]cc(C)c4=O)c3C[C@H]2CN1C(=O)c1ccccc1	-0.108	0.837	-0.554	-1.33	-0.372	-0.3	-0.91 (inactive)	-0.00352	-0.895	-1.42 (inactive)	-1.03	0.966 (inactive)	-1.72 (inactive)	-0.244 (inactive)	1.79 (inactive)	0.986 (inactive)	-0.0892 (inactive)	-1.36 (inactive)	-0.932	0.0153
CC1CC/C=C\[C@H]2OC34C=CCN(CCN5CCOCC5)C(=O)[C@H]3N(C(C)CO)C(=O)[C@@H]4C2C(=O)O1 (stereo not given in full)	0.956	-0.491	1.2	1.29	-0.143	0.602	0.225 (inactive)	0.0954	-0.722	-0.387 (inactive)	-0.0282	-0.348 (inactive)	-0.0757 (inactive)	-1.44 (inactive)	-0.0711 (inactive)	0.366 (inactive)	-0.0135 (inactive)	0.432 (inactive)	-0.574	-0.0807
[N-]=[N+]=NCc1ccccc1[C@H]1OC(c2ccc(OCCCO)cc2)=N[C@@]1(Cc1ccccc1)C(=O)NCCN1CCOCC1	0.526	1.06	0.688	-2.51	-1.2	1.51	-0.0131 (inactive)	-0.815	0.45	1.19 (inactive)	0.292	-1.62 (inactive)	-0.206 (inactive)	-0.905 (inactive)	1.26 (inactive)	-0.557 (inactive)	2.89 (inactive)	0.763 (inactive)	0.16	0.785
COCC(=C=CC[C@H](O)c1cccc(OCCO)c1)C[C@H](O)COCc1ccccc1	0.276	-0.48	0.0978	0.103	-0.557	-0.487	-0.3 (inactive)	0.191	-0.701	-0.359 (inactive)	-0.136	-1.76 (inactive)	-0.0529 (inactive)	-1.65 (inactive)	0.838 (inactive)	-0.496 (inactive)	-0.0164 (inactive)	0.0211 (inactive)	0.0473	0.0736
C=C(CCCC)C(=O)CC[C@H](OC(=O)c1ccccc1-c1ccccc1C(=O)O)c1ccccc1OCCO	0.305	1.1	-0.669	-3.38	-3.85	-0.309	0.954 (inactive)	-0.873	0.311	-0.22 (inactive)	-1.08	-1.45 (inactive)	-0.976 (inactive)	-0.824 (inactive)	0.91 (inactive)	-0.0444 (inactive)	0.506 (inactive)	0.237 (inactive)	-1.03	0.0416
C=C(/C(=C/C[C@H](OC(=O)c1ccncc1)c1cccc(OCCO)c1)c1cnc2ccccc2c1)C(C)C	-1.69	-1.31	-3.17	-3.07	-2.93	-0.437	-0.649 (inactive)	-0.0462	-0.888	-1.68 (inactive)	-0.982	-18.5 (active)	-1.09 (inactive)	-25.3 (active)	0.285 (inactive)	-22.1 (active)	0.116 (inactive)	-0.147 (inactive)	-0.911	0.329
CC(C)C(=C=CC[C@@H](O)c1cccc(OCCO)c1)C[C@@H](O)c1ccccn1	-0.171	-0.142	-0.295	-0.0369	0.128	-0.0286	-0.425 (inactive)	-0.387	-0.753	1.22 (inactive)	0.828	-1.02 (inactive)	0.642 (inactive)	-6.55 (inactive)	-0.0342 (inactive)	0.488 (inactive)	0.267 (inactive)	-0.158 (inactive)	0.463	0.127
COc1ccc(C(O)C2C=CC3C(=O)N(c4ccccc4)C(=O)C3N2Nc2ccccc2F)cc1 (stereo not given)	-0.775	0.406	-0.596	-0.808	-2.08	-0.334	-0.149 (inactive)	-0.288	-0.855	0.21 (inactive)	-0.229	-0.359 (inactive)	-0.0646 (inactive)	-0.0377 (inactive)	0.987 (inactive)	-0.687 (inactive)	-0.548 (inactive)	-0.869 (inactive)	0.435	0.483
C=CCNC(=O)[C@@H]1[C@H]2C(=O)O[C@H](c3ccccc3)[C@H](c3ccccc3)N2[C@H](c2ccc(OCCO)cc2)[C@@]12C(=O)N(C(=O)OCCOC)c1ccc(C#CCCO)cc12	2.85	1.86	1.22	0.485	0.927	-0.435	1.27 (inactive)	-0.709	-1.07	-0.477 (inactive)	0.266	-0.153 (inactive)	0.423 (inactive)	-0.767 (inactive)	2.16 (inactive)	1.55 (inactive)	0.756 (inactive)	0.298 (inactive)	1.04	-0.0161
CCOC(=O)C1=C[C@@H](C(C)(C)C)N(S(=O)(=O)c2ccc(C)cc2)[C@H]1c1ccc(C)cc1	-0.681	0.226	-1.73	-1.01	-1.1	6.67	-0.251 (inactive)	-0.901	0.933	0.51 (inactive)	-0.473	1.01 (inactive)	-0.328 (inactive)	-0.186 (inactive)	0.148 (inactive)	0.526 (inactive)	-0.617 (inactive)	-0.823 (inactive)	-2.18	-0.0017
CN1C(=O)C2C=CC(C(O)c3cc(C(F)(F)F)cc(C(F)(F)F)c3)N(NC(=O)OC(C)(C)C)C2C1=O (stereo not given)	-1.29	-0.122	-0.938	0.319	-1.06	-1.28	1.03 (inactive)	0.191	0.546	1.14 (inactive)	-0.725	-0.752 (inactive)	-0.117 (inactive)	-0.251 (inactive)	-0.379 (inactive)	0.215 (inactive)	-0.676 (inactive)	-1.22 (inactive)	0.349	0.394
O=c1cccc(-c2ccco2)o1	-0.69	0.474	0.219	0.0393	-0.159	-0.79	1.1 (inactive)	0.773	-0.605	-0.214 (inactive)	-0.675	-0.216 (inactive)	0.0232 (inactive)	-1.85 (inactive)	0.092 (inactive)	-0.231 (inactive)	-0.644 (inactive)	-0.338 (inactive)	-0.258	-0.179
O=C1NC(=O)C2C1C=CC(C(O)c1ccccn1)N2Nc1ccc(Cl)cc1Cl (stereo not given)	-0.881	-0.253	-0.707	-0.588	-0.54	-1.36	-0.766 (inactive)	-0.05	-0.173	-0.572 (inactive)	-1.08	-4.1 (inactive)	-0.837 (inactive)	-0.0894 (inactive)	0.931 (inactive)	0.351 (inactive)	-0.587 (inactive)	-0.534 (inactive)	-1.82	-0.131
CC(C)[Si]1(C(C)C)OCc2cc(-c3ccc(-c4ccc(Cl)c(Cl)c4)o3)nc(CCc3ccccc3)c21	0.305	0.405	0.165	-3.2	-4.26	-2.07	0.945 (inactive)	-0.838	-1.72	1.4 (inactive)	0.822	-3.49 (inactive)	-1.64 (inactive)	0.393 (inactive)	0.149 (inactive)	-0.302 (inactive)	1.46 (inactive)	0.643 (inactive)	-0.0096	-0.185
COc1ccc([Si](C)(C)[C@H]2[C@H](CCO)O[C@@]3(C(=O)N(Cc4ccccc4)c4ccc(N5CCOC5=O)cc43)[C@@H]2C)cc1	-0.119	-0.325	-2.09	-2.13	-3.4	-0.203	0.69 (inactive)	-1.11	-1.68	-1.94 (inactive)	-1.27	1.12 (inactive)	-3.35 (inactive)	0.0738 (inactive)	2.41 (inactive)	4.25 (inactive)	0.895 (inactive)	0.0981 (inactive)	-2.64	-0.135
COCCOC(=O)N1C(=O)[C@@]2(c3cc(C#CC4(O)CCCCCC4)ccc31)[C@H](C(=O)N1CCN(c3ncccn3)CC1)[C@H]1C(=O)O[C@H](c3ccccc3)[C@H](c3ccccc3)N1[C@@H]2c1ccccc1OCCO	-0.118	0.481	-0.594	-0.483	-1.98	-0.151	0.909 (inactive)	-0.288	-0.589	-0.0171 (inactive)	0.212	2.67 (inactive)	-0.194 (inactive)	0.97 (inactive)	2.12 (inactive)	3.05 (inactive)	-0.322 (inactive)	-0.473 (inactive)	0.177	-0.068
O=C1[C@@H]2[C@@H](CC(COc3ccccc3)=C3[C@@H](CCc4ccccc4)OB(O)C[C@@H]32)C(=O)N1Cc1ccccc1	-0.607	-0.141	-0.752	-3.22	-4.09	-0.851	0.453 (inactive)	-1.07	0.253	-0.0787 (inactive)	-0.665	-1.23 (inactive)	-0.0801 (inactive)	-0.77 (inactive)	0.306 (inactive)	-0.0775 (inactive)	-0.304 (inactive)	-0.915 (inactive)	-0.0577	-0.16
COCCOC(=O)N1C(=O)[C@@]2(c3cc(C#CC4(O)CCCCCC4)ccc31)[C@H](c1ccc(OCCO)cc1)N1[C@H](c3ccccc3)[C@H](c3ccccc3)OC(=O)[C@H]1[C@@H]2C(=O)Nc1nc2ccccc2s1	0.0809	0.676	0.499	-2.09	-2.15	-3.31	1.1 (inactive)	-1.07	-1.46	0.813 (inactive)	1.39	1.46 (inactive)	-0.773 (inactive)	-1.19 (inactive)	2.98 (inactive)	2.43 (inactive)	-0.0994 (inactive)	-0.347 (inactive)	-0.494	0.332
